The experiment deals with CD276, Q5ZPR3.
Sequence of CD276, Q5ZPR3 (Q5ZPR3 whole entry): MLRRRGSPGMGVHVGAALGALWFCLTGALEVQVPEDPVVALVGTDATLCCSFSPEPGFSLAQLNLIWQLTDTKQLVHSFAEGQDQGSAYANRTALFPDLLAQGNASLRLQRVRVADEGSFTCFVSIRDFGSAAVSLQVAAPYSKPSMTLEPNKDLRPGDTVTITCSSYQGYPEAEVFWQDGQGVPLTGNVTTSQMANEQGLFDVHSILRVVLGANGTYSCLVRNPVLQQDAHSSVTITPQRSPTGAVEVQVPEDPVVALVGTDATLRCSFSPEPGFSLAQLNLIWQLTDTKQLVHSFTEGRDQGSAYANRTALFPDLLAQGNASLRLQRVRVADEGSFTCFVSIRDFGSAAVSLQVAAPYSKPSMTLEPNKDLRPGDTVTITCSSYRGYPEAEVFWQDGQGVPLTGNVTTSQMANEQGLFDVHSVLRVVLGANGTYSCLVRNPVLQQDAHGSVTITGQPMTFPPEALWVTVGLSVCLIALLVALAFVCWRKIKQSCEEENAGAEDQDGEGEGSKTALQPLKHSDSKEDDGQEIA

B1: design_391_ca6baf5d-2451-47ba-bffc-fc886679966a_1193_dldesign_0_cycle1_af2pred (protein)
chain: AAARQAALLAQAEALRAQAVALADGTAEEQQALLQQIVDLAQAHPDMSPETWAALNAALAAASSAYIRAARA
With B1, the “binding in a display sort” value is “not found (inactive)”.

B2: design_391_ca6baf5d-2451-47ba-bffc-fc886679966a_1760_dldesign_0_cycle1_af2pred (protein)
chain: KEETQRVMVEATRVINRVAALVIAHPELTEAAALIQQALALLEQAKELLEAGEEEKALELAKQALELAKKALEIAESAL
With B2, the “binding in a display sort” value is “not found (inactive)”.

B3: design_391_ca6baf5d-2451-47ba-bffc-fc886679966a_707_dldesign_0_cycle1_af2pred (protein)
chain: AEEEERERRAEEVRRWAEERAAQARALAAQDPQAGLALALEAMEELRELRERDPAVAEAAREGEQLMAEIAAQAAKAATA
B3: the “binding in a display sort” value is “not found (inactive)”.

B4: design_391_ca6baf5d-2451-47ba-bffc-fc886679966a_1601_dldesign_0_cycle1_af2pred (protein)
chain: STLQELVDAAKEALAAAGELYRLDPERGEALRKQVWALLIAGLRDPATAAADKAKIEALKAEAEALVAELK
Consider B4, for which the “binding in a display sort” value is “not found (inactive)”.

B5: design_391_ca6baf5d-2451-47ba-bffc-fc886679966a_1360_dldesign_0_cycle1_af2pred (protein)
chain: DYTERAKAALKSAIENMAKAAIEAAKEDAEKGKEKLKQLKELSEQMIAIAASLDPALAKEIKAYAEEQIKKVEEAIKKAK
On to B5, for which the “binding in a display sort” value is “not found (inactive)”.

B6: design_391_ca6baf5d-2451-47ba-bffc-fc886679966a_1195_dldesign_0_cycle1_af2pred (protein)
chain: SLYDEALKYAMQAANLGYEADPELAKKLRQAAIALAQGKIDEAIALLKEAKELAKKYPEKEPEIKELIDKAIELANKIK
For B6, the “binding in a display sort” value was “not found (inactive)”.

B7: design_486_d4f32670-1303-4d79-8413-1b14cb3eff50_135_dldesign_0_cycle1_af2pred (protein)
chain: EREEEVERRREEVVRAAELVAAIARAVGDEETARLAEEAKRLAEEGGEEGVERARELVREAMVRIAKRLAEKS
B7: the “binding in a display sort” value was “not found (inactive)”.

B8: design_391_ca6baf5d-2451-47ba-bffc-fc886679966a_968_dldesign_0_cycle1_af2pred (protein)
chain: AAAQQQLRDQARKLLEQAAKRAKEAGNEEAAKEAKEAAKLLKEGGSLGEAAVEASRAHAAAVRFGDEETAALAQAALKLLSQAA
As for B8, the “binding in a display sort” value was “not found (inactive)”.

B9: design_391_ca6baf5d-2451-47ba-bffc-fc886679966a_926_dldesign_0_cycle1_af2pred (protein)
chain: AEAAAQKALATAMAKALKKRGEELLKEAKTASAEEAKKLLDNFVKLGEVLAAGAPPEVGAEVKAATEKYSAEMQAVIDAKAA
Take B9: the “binding in a display sort” value was “not found (inactive)”.

B10: design_486_d4f32670-1303-4d79-8413-1b14cb3eff50_300_dldesign_0_cycle1_af2pred (protein)
chain: SELDEELLERAKRLLETAKAAGAAGDKETVQQALGEAVELAAEAQRHRDVVSEETWQAIQQALNTAAQHAIAL
As for B10, the “binding in a display sort” value is “not found (inactive)”.

B11: design_391_ca6baf5d-2451-47ba-bffc-fc886679966a_1188_dldesign_0_cycle1_af2pred (protein)
chain: AAAEEIAARNGEALARQAAAASPEDAAAIAENALQMARASPLFAPAARKAVEAAAETIAKEDPERGEALLREGLAAVEAIEA
B11: the “binding in a display sort” value was “not found (inactive)”.

B12: design_391_ca6baf5d-2451-47ba-bffc-fc886679966a_1483_dldesign_0_cycle1_af2pred (protein)
chain: SEAAAKEKKAIEAIKKAAADAEAMLQSLIAAGMPAANARAVVTTMTTAARTAAKEAGTEAAKKAAKEAIAKIEAAGKAAEAQLAAQAA
Consider B12, for which the “binding in a display sort” value is “not found (inactive)”.

B13: design_391_ca6baf5d-2451-47ba-bffc-fc886679966a_2349_dldesign_0_cycle1_af2pred (protein)
chain: NQAKLAEVFARAQEVIKRREEVRKRAEELSEEKREKVLKLLEESTKYLQEAFRAIAKGDAENAKKYVDKAEKLVEEAEKA
As to B13, the “binding in a display sort” value was “not found (inactive)”.

B14: design_486_d4f32670-1303-4d79-8413-1b14cb3eff50_194_dldesign_0_cycle1_af2pred (protein)
chain: GVEEAYDVAKALAEQAIKANAADPEAKKKAEEALKKAEEAYKNAPKIDPAEAAYKIMKEAAKAAKQYLAAVAK
Take B14: the “binding in a display sort” value is “not found (inactive)”.

B15: design_391_ca6baf5d-2451-47ba-bffc-fc886679966a_1764_dldesign_0_cycle1_af2pred (protein)
chain: DPLEEALKEFEEALKLARELAEAVAALNPEEGERAREAIKEAEKRAKEALKLSPEEAAKAIREIRNELMRRVMREGARALAAA
As for B15, the “binding in a display sort” value is “not found (inactive)”.

B16: design_391_ca6baf5d-2451-47ba-bffc-fc886679966a_2271_dldesign_0_cycle1_af2pred (protein)
chain: AAAEKEKEAEAKELFEKARKLAAEAAKLAVKAVGLSEEAYQLANEALQYAIEALEIVSAGEDLEKAKELLEKAQEKLKKATELVKKL
In the case of B16, the “binding in a display sort” value was “not found (inactive)”.

B17: design_391_ca6baf5d-2451-47ba-bffc-fc886679966a_1141_dldesign_0_cycle1_af2pred (protein)
chain: APAAATARAVGKRAQAAAKKLAKAGTKEVAKEAKKLAEKAKELEKEAIANAADTAVSGAKILEILKLLDEANKLLKKY
As for B17, the “binding in a display sort” value is “not found (inactive)”.

B18: design_391_ca6baf5d-2451-47ba-bffc-fc886679966a_2255_dldesign_0_cycle1_af2pred (protein)
chain: DPLLAAARAVAAAALAAVRDGAARGAEAAEQALTFALNLLAAQARRAERELAGDPALRARVLAILDAARAEVRALGEALIAAAR
Turning to B18, the “binding in a display sort” value was “not found (inactive)”.

B19: design_391_ca6baf5d-2451-47ba-bffc-fc886679966a_1281_dldesign_0_cycle1_af2pred (protein)
chain: AAQEVQERAREVAARAEALAAAAAADPAAARLARSAAHFARLAAELAPTDLPLAQQALEVAESLLAEAEALLAARRA
Regarding B19, the “binding in a display sort” value is “not found (inactive)”.

B20: design_486_d4f32670-1303-4d79-8413-1b14cb3eff50_103_dldesign_0_cycle1_af2pred (protein)
chain: AEAEEFAEKAKEKAKEAVKVYAKDPEAGAAKLNALQAEAARKAIADPRYNPALAAVVEEALKANEVAKAA
In the case of B20, the “binding in a display sort” value is “not found (inactive)”.

B21: design_391_ca6baf5d-2451-47ba-bffc-fc886679966a_1789_dldesign_0_cycle1_af2pred (protein)
chain: DALAQAIAQIKEMGDIALALAQDALANPAIAAGAIRAAQSLVKHMLALGKAAGPEAAAVAEKEAAKVNAAIAQAKAA
As for B21, the “binding in a display sort” value was “not found (inactive)”.

B22: design_391_ca6baf5d-2451-47ba-bffc-fc886679966a_2026_dldesign_0_cycle1_af2pred (protein)
chain: AAKEALEKAKEKAEEIKAIADDVAKKAAAGTITPEEVAAALAKAIELAKEASEYLKEVPEAEAEEIAREVNAAMAKLNKAAVKALA
With B22, the “binding in a display sort” value is “not found (inactive)”.

B23: design_486_d4f32670-1303-4d79-8413-1b14cb3eff50_34_dldesign_0_cycle1_af2pred (protein)
chain: AAEKAIKVLEEAKKEAAKDPGDGKAAIEAIEKAIEAVKANPNNAGIGQAMVILAEAAAKASPKTRAVLSKAIAELSQVAI
Take B23: the “binding in a display sort” value is “not found (inactive)”.

B24: design_391_ca6baf5d-2451-47ba-bffc-fc886679966a_2389_dldesign_0_cycle1_af2pred (protein)
chain: GKEEEAKEAVERARELAKKMIEEAEKAAKEDLGKAIEVLKKGNEELLELAEEAEELDPEAGEEIRELATQAISEAVKKMVAIQLAK
Regarding B24, the “binding in a display sort” value was “not found (inactive)”.

B25: design_486_d4f32670-1303-4d79-8413-1b14cb3eff50_4_dldesign_0_cycle1_af2pred (protein)
chain: REEKVEEARRLAQRALNAASKAVVGITSGSLSPEEIQALIDEATEALERAKELAPYATPAVREAIELAEALLQQAKEL
Turning to B25, the “binding in a display sort” value is “not found (inactive)”.

B26: design_391_ca6baf5d-2451-47ba-bffc-fc886679966a_1909_dldesign_0_cycle1_af2pred (protein)
chain: VGLAKAAELAVESAKQAVEQAEALAKAGKDPKQALALTDQAKLAADTAKAIAKQVEKEDPEKGKKLKEEAEKVKKKAEEVEKKIK
Take B26: the “binding in a display sort” value is “not found (inactive)”.

B27: design_391_ca6baf5d-2451-47ba-bffc-fc886679966a_1034_dldesign_0_cycle1_af2pred (protein)
chain: ADAAAQALSQAFELAAQALTKTGSDEANAALQAVTRAMADPAKLPEAIAAAKKAAAAYPEVKALMDQAIKELEKAAELAKAA
As to B27, the “binding in a display sort” value was “not found (inactive)”.

B28: design_391_ca6baf5d-2451-47ba-bffc-fc886679966a_888_dldesign_0_cycle1_af2pred (protein)
chain: AAAAAAAAAAAAAAAAALARAEELAAAASPEVRALIEAHGIAGRIMFMYTLGARAAAADPARGAELLADARALLAAAQAASRAA
In the case of B28, the “binding in a display sort” value is “not found (inactive)”.

B29: design_486_d4f32670-1303-4d79-8413-1b14cb3eff50_30_dldesign_0_cycle1_af2pred (protein)
chain: AAAARAKAGVYTGEGFEKVREGERLRREGDPRAVEEYEEAAKLFEKAAEYYAQVNPGAAAGVAAMAKQVRERAEEYREEL
Turning to B29, the “binding in a display sort” value was “not found (inactive)”.

B30: design_391_ca6baf5d-2451-47ba-bffc-fc886679966a_866_dldesign_0_cycle1_af2pred (protein)
chain: SMEEEKKKEAEKKAQSYLKSVEVWATATISAIAQGVVGAQMLANLKKKSEEAIKKLKELGTEEGKKAAEKVKAYLAKAEAAA
Take B30: the “binding in a display sort” value was “not found (inactive)”.

B31: design_391_ca6baf5d-2451-47ba-bffc-fc886679966a_1257_dldesign_0_cycle1_af2pred (protein)
chain: SAAAAAAARAAKAAADAEQLKALGDAAIAQLAADPSMAPQARAVAAMARAAAEGYAADPATAAAAEAARATAERVAAAAAAAA
As for B31, the “binding in a display sort” value is “not found (inactive)”.

B32: design_391_ca6baf5d-2451-47ba-bffc-fc886679966a_2108_dldesign_0_cycle1_af2pred (protein)
chain: TAAAALAAAKAALATAKAAGLPARYLEMAEAALAVATSAAASGDPAHQKAALAFSSAVLAAIEAEAAKRA
Regarding B32, the “binding in a display sort” value was “not found (inactive)”.

B33: design_391_ca6baf5d-2451-47ba-bffc-fc886679966a_1527_dldesign_0_cycle1_af2pred (protein)
chain: AEERAEEVRRRAEELRARALALIAEDPGAGMAYAVEAARELSEYGRAHPEVAEAAGEAANDVLSAASRAAMAVYAA
Turning to B33, the “binding in a display sort” value was “not found (inactive)”.

B34: design_486_d4f32670-1303-4d79-8413-1b14cb3eff50_66_dldesign_0_cycle1_af2pred (protein)
chain: AEAEAAAEAAAAAARAAAAAGDFATAVAITTTFAAANPALAWRVANAALAAFSQAARDPATAAAANAAMAAVVDTLRALSS
Take B34: the “binding in a display sort” value was “not found (inactive)”.

B35: design_391_ca6baf5d-2451-47ba-bffc-fc886679966a_2408_dldesign_0_cycle1_af2pred (protein)
chain: SAAAVAAALAAAEASVKTAERFAEEAEKAVDDPERATRLGESARQNIEVALALADDAAATDPAAAPKAAEIKKRAEEVRKRIEEVLKK
Take B35: the “binding in a display sort” value was “not found (inactive)”.

B36: design_391_ca6baf5d-2451-47ba-bffc-fc886679966a_1932_dldesign_0_cycle1_af2pred (protein)
chain: AQANAELTLRTLEAAGRAALALARASDAETAARILDAFRKTSAVLIESGAAAGPEAAKKVKELADKYLAELEAIVAAKAAEAA
In the case of B36, the “binding in a display sort” value was “not found (inactive)”.

B37: design_391_ca6baf5d-2451-47ba-bffc-fc886679966a_1313_dldesign_0_cycle1_af2pred (protein)
chain: MEEARRRAEELLRRVRELAARAAKAAAAGDVAEAQRLLAEALEALAELSRLGREVGPEGRELVREGNRAVAAAARAALAAARAA
For B37, the “binding in a display sort” value was “not found (inactive)”.

B38: design_391_ca6baf5d-2451-47ba-bffc-fc886679966a_2338_dldesign_0_cycle1_af2pred (protein)
chain: AEAAKQAALNTAGILAATVGAEAAAAAGLEAITVYGASIGDVLKATTTIASATSPQARANATRAVALISRALIAS
On to B38, for which the “binding in a display sort” value was “not found (inactive)”.

Source of the values: article PMC13494018.
